# Measurements published in PubChem BioAssay.
# “And” between values parts separate entries of the source, which are not always exact repeats. Equal entries are not always repeated. The source made the active and inactive calls.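 How the source made its calls, unless noted: active means inhibition at or above 50% relative to wild type and mutant plate controls; inactive means inhibition below 50%.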
# Legend:
# [1] = inhibitors of TNFa-induced NFkB p65 translocation, primary screen, imaging, HUVEC, MLSMR starter and 10KST1 sets (AID 438;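 active means inhibition above 20% together with a positive visual image hit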;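 further: compound added about 3h40 before a 20 min TNFalpha stimulation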;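 on inhibition: signal is the nuclear over cytoplasmic p65 intensity ratio per well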); details: HUVEC TNFa-induced p65 nuclear translocation; cell count: measured here: nuclei count (cytotoxicity indicator), at 2.08 µM; inhibition: at 2 µM, stronger effect = higher value, 0% TNFa-plus-vehicle, 100% no-TNFa wells
# [2] = reduction of polyQ htt aggregates in cells – imaging, exon1htt(103Q)mCFP cells, high-content imaging, primary screen (AID 483;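 active means visual image review flags a hit and inhibition of aggregation exceeds 20%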;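 further: compound exposure lasted 3 days before fixation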;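 on nuclei count: percent of the per-plate median nuclei count of sample wells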); details: exon1htt(103Q)mCFP cell line, aggregate imaging, at 2 µM; inhibition of aggregation: stronger effect = higher value; nuclei count: measured here: cell count, toxicity
# [3] = endothelial E-selectin expression blockers – imaging, HUVEC, immunofluorescence, MLSMR starter and 10KST1 sets, primary screen (AID 487;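 active means visually confirmed hit in the image check and inhibition above 20%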;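 on inhibition: signal is fraction of cell area covered by stained E-selectin grains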;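 on nuclei count: 100% = median nuclei count of all wells on the same plate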); details: HUVEC TNFalpha-induced E-selectin immunofluorescence imaging, at 2 µM; inhibition: stronger effect = higher value; nuclei count: measured here: cell number, toxicity
# [4] = Primary imaging screen for DUSP6 inhibitors that restore phospho-Erk in transfected HeLa cells, chemical complementation (AID 609;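 active means compounds giving at least 50% inhibition in the cell-based MKP-3 phosphatase rescue imaging test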;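 on inhibition: phospho-Erk level distribution per well compared with pooled transfected vehicle control wells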); details: HeLa MKP-3 transfected, phospho-Erk imaging KS statistic, at 10 µM, cells stimulated with TPA for 15 min
# [5] = target: Dual specificity protein phosphatase 6 (Homo sapiens) (UniProt Q16828); assay: as above; details: HeLa MKP-3 transfected, phospho-Erk imaging KS statistic; at 10 µM; stronger effect = higher value; cells stimulated with TPA for 15 min
# [6] = target: Voltage-gated potassium channel subunit beta-2 (Rattus norvegicus) (UniProt P62483); assay: inhibitors of rat Kvbeta2 reductase activity – biochemical, NADPH fluorescence, primary screen (AID 622;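 active means fluorescence slope higher than the sample average by over 3 SD, cut at about -0.22 in these data, passing the limit was not always enough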;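 further: slope of raw intensity against log time taken from 70 to 1610 s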); details: recombinant KvBeta, 4-cyanobenzaldehyde reduction, at 10 µM, stronger effect = higher value
# [7] = target: Voltage-gated potassium channel subunit beta-2 (Rattus norvegicus) (UniProt P62483); assay: enhancers of rat Kvbeta2 NADPH turnover – biochemical, NADPH fluorescence, primary screen (AID 623;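 active means NADPH fluorescence slope more negative than the mean of all samples by about 3 SD, 99.7% confidence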;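 further: fluorescence intensity change per second fitted from 20 to 320 s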); details: Recombinant KvBeta, NADPH fluorescence decrease slope, 10 min; at 10 µM; stronger effect = lower value
# [8] = target: Alpha-2C adrenergic receptor (Homo sapiens) (UniProt P18825); assay: compounds altering alpha2C-coupled GIRK flux – cell-based, HEK293 alpha2C/GIRK1/2, thallium flux, primary screen (AID 624;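 active means fluorescence slope after compound addition differing from the mean of all screened samples at 99.7% confidence, in either direction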;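 further: slope of fluorescence ratio to pre-addition baseline per second over 15 to 24 s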); details: thallium flux BTC fluorescence, at 10 µM, actives lie on both sides
# [9] = inhibitors of larval lipid processing in zebrafish, primary screen, whole organism, PED6 fluorescence, gall bladder and intestine (AID 686;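 active means a full or partial loss of lipid-probe fluorescence in the fish gall bladder, intestine or both, judged by eye; inactive means no fluorescence loss, or compound toxic to the fish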;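 further: larvae 5 to 7 days old with five fish per well; signal comes from phospholipase A2 cleavage of quenched PED6 carried via bile; overnight exposure to compound and PED6 before scoring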); details: Zebrafish larvae PED6 lipid processing, fluorescence scoring; screened at 20 µM (by protocol)
# [10] = loss of swimming-algae plug formation – whole organism, Chlamydomonas reinhardtii, WT vs cilia-less mutant, absorbance, 96-well, primary screen (AID 463189); details: Chlamydomonas reinhardtii gravitaxis, OD600 absorbance, 2 days; at 10 µM; stronger effect = higher value;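 further: 0% = wild type cc124 cells in DMSO and 100% = ciliumless bld1 mutant cells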
# [11] = blockers of RIG-like receptor reporter activation – cell-based, Sendai virus stimulus, luciferase, 10K MLSCN set, TLR/RLR signaling modifier project, primary screen (AID 602276;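 active means inhibition at or above 50% at 10 µM; inactive means inhibition below 50%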;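 further: firefly luciferase from ISG56 promoter only with Renilla not read in this screen; 0% = Sendai virus plus DMSO and 100% = medium plus DMSO without virus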); details: HEK293 RL24 IRF3 luciferase reporter, at 10 µM, stronger effect = higher value
# [12] = TLR3 IRF3 reporter activation blockers – cell-based, poly I:C stimulus, luciferase, 10K MLSCN set, primary screen (AID 602277;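 active means inhibition of the reporter signal at or above 50%; inactive means inhibition below 50%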); details: HEK293-TLR3 RL24 IRF3 luciferase reporter, at 10 µM, stronger effect = higher value
# [13] = target: Muscarinic acetylcholine receptor M4 (Homo sapiens) (UniProt P08173); assay: M4-linked GIRK flux change, two-sided – cell-based, HEK293 M4/GIRK, thallium flux, BTC-AM, M4 allosteric agonist project, primary screen (AID 625;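 active means fluorescence slope after compound addition differing from the mean of all tested samples at 99.7% confidence, mostly higher but some lower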;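 further: thallium influx through GIRK channels coupled to M4 in HEK293 cells with BTC-AM dye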); details: at 10 µM, actives lie on both sides
# [14] = measured here: cell density z-score
# [15] = measured here: nuclear c-Myc green intensity z-score
# [16] = measured here: nuclear pErk red intensity z-score, stronger effect = higher value
# Sequence of Voltage-gated potassium channel subunit beta-2 (Rattus norvegicus) (P62483 whole entry, looked up): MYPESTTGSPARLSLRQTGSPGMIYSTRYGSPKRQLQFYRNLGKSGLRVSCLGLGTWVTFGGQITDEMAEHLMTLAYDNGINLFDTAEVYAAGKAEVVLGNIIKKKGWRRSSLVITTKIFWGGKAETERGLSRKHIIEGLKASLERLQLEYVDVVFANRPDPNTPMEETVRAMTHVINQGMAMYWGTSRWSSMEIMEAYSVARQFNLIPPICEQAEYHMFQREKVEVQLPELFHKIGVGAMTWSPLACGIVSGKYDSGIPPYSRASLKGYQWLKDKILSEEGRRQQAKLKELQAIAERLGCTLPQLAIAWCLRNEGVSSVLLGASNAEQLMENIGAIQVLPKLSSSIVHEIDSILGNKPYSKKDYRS
# Sequence of Dual specificity protein phosphatase 6 (Homo sapiens) (Q16828 whole entry, looked up): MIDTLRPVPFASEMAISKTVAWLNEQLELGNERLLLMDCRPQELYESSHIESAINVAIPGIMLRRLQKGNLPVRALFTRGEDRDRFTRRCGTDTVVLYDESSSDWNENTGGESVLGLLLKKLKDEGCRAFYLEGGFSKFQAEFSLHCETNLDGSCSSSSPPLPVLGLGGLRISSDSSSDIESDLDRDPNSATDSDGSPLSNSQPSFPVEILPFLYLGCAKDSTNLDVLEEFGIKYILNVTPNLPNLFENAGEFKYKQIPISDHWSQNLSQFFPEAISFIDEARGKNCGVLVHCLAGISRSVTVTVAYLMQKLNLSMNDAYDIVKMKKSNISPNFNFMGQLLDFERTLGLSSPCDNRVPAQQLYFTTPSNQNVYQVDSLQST
# Sequence of Alpha-2C adrenergic receptor (Homo sapiens) (P18825 whole entry, looked up): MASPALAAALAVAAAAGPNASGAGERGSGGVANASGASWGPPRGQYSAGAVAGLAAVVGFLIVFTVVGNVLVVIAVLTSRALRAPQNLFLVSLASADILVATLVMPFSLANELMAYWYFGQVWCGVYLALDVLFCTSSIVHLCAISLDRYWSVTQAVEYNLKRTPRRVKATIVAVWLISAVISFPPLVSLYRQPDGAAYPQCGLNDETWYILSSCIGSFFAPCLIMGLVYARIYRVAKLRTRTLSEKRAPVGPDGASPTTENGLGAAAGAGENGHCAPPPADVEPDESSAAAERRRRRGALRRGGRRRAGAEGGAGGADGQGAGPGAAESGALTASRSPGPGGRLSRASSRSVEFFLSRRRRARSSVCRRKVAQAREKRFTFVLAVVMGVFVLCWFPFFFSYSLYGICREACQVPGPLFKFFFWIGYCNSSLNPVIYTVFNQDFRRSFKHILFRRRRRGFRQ
# Sequence of Muscarinic acetylcholine receptor M4 (Homo sapiens) (P08173 whole entry, looked up): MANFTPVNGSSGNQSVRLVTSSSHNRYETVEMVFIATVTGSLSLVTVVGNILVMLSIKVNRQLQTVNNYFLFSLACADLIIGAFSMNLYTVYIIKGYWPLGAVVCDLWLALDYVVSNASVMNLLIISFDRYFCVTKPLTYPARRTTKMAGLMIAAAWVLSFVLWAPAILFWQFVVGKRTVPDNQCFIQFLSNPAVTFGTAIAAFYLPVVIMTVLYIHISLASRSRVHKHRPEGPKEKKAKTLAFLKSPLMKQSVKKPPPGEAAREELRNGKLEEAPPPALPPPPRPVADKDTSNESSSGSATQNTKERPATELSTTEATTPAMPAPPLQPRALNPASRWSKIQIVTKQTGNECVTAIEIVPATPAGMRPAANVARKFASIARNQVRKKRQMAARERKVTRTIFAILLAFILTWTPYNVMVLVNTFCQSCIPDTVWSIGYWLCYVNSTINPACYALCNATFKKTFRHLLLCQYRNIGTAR
SMILES,cell count [1],inhibition [1],inhibition of aggregation [2],nuclei count [2] [%],inhibition [3],nuclei count [3] [%],"z-score [4, 14]","z-score [4, 15]","z-score [4, 16]",inhibition [5],fluorescence slope [6],NADPH fluorescence slope [7],slope [8],outcome [9],inhibition [10],inhibition [11],inhibition [12],fluorescence slope [13]
Cn1c(=O)c2c3c(sc2n2c(SCc4ccccc4)nnc12)CCCC3,550,-5.3% (inactive),1.8% (inactive),103,-44% (inactive),99.3,-0.0166,-0.0898,-0.287,4.37% (inactive),-0.371 (inactive),-1.7e-05 (inactive),0.00552 (inactive),inactive,32.4% (inactive),-3.8% (inactive),97.9% (active),
COCc1cc(=O)[nH]c(Nc2nc3ccccc3o2)n1,597,-4.5% (inactive),5.2% (inactive),87.4,-16% (inactive),95.2,0.0739,-1.45,-0.93,-2.09% (inactive),-0.469 (inactive),-5.1e-05 (inactive),,inactive,4.61% (inactive),-29.5% (inactive),-80.2% (inactive),0.00519 (inactive)
CC(C)(C)NCC(O)c1cc(O)cc(O)c1 (stereo not drawn),472,-2.4% (inactive),21.1% (inactive),89.3,-7% (inactive),88.9,0.22,-3,-0.525,1.38% (inactive),-0.472 (inactive),-6.7e-05 (inactive),0.00544 (inactive),inactive,6.82% (inactive) and -7.52% (inactive),7.09% (inactive),35.9% (inactive),
COC(=O)c1cc(S(=O)(=O)N2CCOCC2)c(N2CCOCC2)cc1N1CCOCC1,427,-5.9% (inactive),5% (inactive),118,-21.7% (inactive),129,-1.77,-0.115,0.265,-1.75% (inactive),-0.409 (inactive),-0.000135 (inactive),0.00461 (inactive),inactive,23.9% (inactive),4.03% (inactive),11% (inactive),
